Structures are written as SMILES. ± gives the standard deviation of the averaged measurements.

The subject of test [1] is DLD1. In words: cell viability (CellTiter-Glo) relative to plate median (fraction of plate median); higher = more viable cells. As to conditions: 5 µM; treatment time 24 h; reporter: 7TFP. The essentials:
(§1)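 After seeding in 384-well plates, colorectal cancer cell lines carrying stable lentiviral TCF/Wnt firefly luciferase reporters (7TFP or TCF4/Wnt) were left 24 h. Library compounds were then added at a final 5 µM for 24 h. A Tecan F500 reader measured firefly luciferase or CellTiterGlo luminescence on parallel plates, with each well normalised to the plate median by webcellHTS2 (additive, no log transformation), and two independent replicates averaged.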

The next test has as its system HCT116. The test is described as above. The conditions noted are these: 5 µM; treatment time 24 h; reporter: TCF4/Wnt. In a few lines: as §1
For test [2], the system named is SW480. Described as above. The conditions noted are these: 5 µM; treatment time 24 h; reporter: 7TFP. The essentials: as §1
Test [3] concerns DLD1. The experiment in a line: TCF/Wnt firefly luciferase reporter signal relative to plate median (fraction of plate median); higher = higher Wnt reporter signal. As to conditions: 5 µM; treatment time 24 h; reporter: 7TFP. The essentials: as §1
Test [4] relates to SW480. The test is described as above. The conditions noted are these: 5 µM; treatment time 24 h; reporter: 7TFP. The essentials:
as §1

Regarding `CNC[C@H](O)c1ccc(O)c(O)c1`, the cell viability in the test with DLD1 [1] worked out at 0.9995 ± 0.00071; in the test on HCT116, 1.05 ± 0.021; in the test on SW480 [2], 0.916 ± 0.064. The “TCF/Wnt firefly luciferase reporter signal” value in the test with DLD1 [3] came out at 1.11 ± 0.064; with SW480 [4] it was 1.12 ± 0.042.
Regarding `CCN(CC)CCNc1ccc(CO)c2sc3ccccc3c(=O)c12`, the cell viability came out at 1.1 ± 0.028 in the test on DLD1 [1], 1.02 ± 0.014 with HCT116 and 0.995 ± 0.0057 in the test on SW480 [2]. Further, the entries for the “TCF/Wnt firefly luciferase reporter signal” value with DLD1 [3] and in the test with SW480 [4] were 1.16 ± 0.18 and 0.988 ± 0.1, respectively.
The matching figures for `C=C(C)[C@@H]1CC[C@]2(C(=O)O[C@@H]3O[C@H](CO[C@@H]4O[C@H](CO)[C@@H](O[C@@H]5O[C@@H](C)[C@H](O)[C@@H](O)[C@H]5O)[C@H](O)[C@H]4O)[C@@H](O)[C@H](O)[C@H]3O)CC[C@]3(C)[C@H](C[C@@H](O)[C@@H]4[C@@]5(C)[C@@H](CC(=O)O)OC(C)(C)[C@@H]5CC[C@]43C)[C@@H]12` [Isochiisanoside (6)]: 0.92 ± 0.055, 0.934 ± 0.0028, 0.915 ± 0.066, 0.953 ± 0.15 and 0.945 ± 0.0071.
The matching figures for `COC(=O)[C@H]1[C@H]2C[C@H]3c4[nH]c5cc(OC)ccc5c4CCN3C[C@H]2C[C@@H](OC(=O)c2cc(OC)c(OC)c(OC)c2)[C@@H]1OC`: 0.96 ± 0.057, 1 ± 0.11, 0.905 ± 0.011, 1.18 and 0.9565 ± 0.0021.
In the case of `C#C[C@]1(O)CC[C@H]2[C@@H]3CCc4cc(O)ccc4[C@H]3CC[C@@]21C`, the cell viability in the test on DLD1 [1] was found to be 0.934 ± 0.016; in the test on HCT116, 0.972 ± 0.054; with SW480 [2] it was 0.9755 ± 0.0092. The “TCF/Wnt firefly luciferase reporter signal” value with DLD1 [3] amounted to 1.08 ± 0.078; in the test on SW480 [4] it was 1.04 ± 0.021.
On to `O=C(/C=C/c1ccccc1)c1ccc(O[C@@H]2O[C@H](CO)[C@@H](O)[C@H](O)[C@H]2O)cc1O`, for which the cell viability with DLD1 [1] was determined as 0.947 ± 0.022; in the test with HCT116, 0.83 ± 0.04; in the test with SW480 [2], 0.978 ± 0.018. For the same compound, the results for the “TCF/Wnt firefly luciferase reporter signal” value with DLD1 [3] and in the test on SW480 [4] were 1.02 ± 0.036 and 1.13 ± 0.057, respectively.
With `CCc1c(O)cc(C(C)CC)oc1=O` (stereo not given) [Germicidin], the cell viability with DLD1 [1] is 1.02 ± 0.014; in the test with HCT116 it was 0.92 ± 0.034; in the test with SW480 [2] it was 0.965 ± 0.05. Also, the figures for the “TCF/Wnt firefly luciferase reporter signal” value in the test with DLD1 [3] and in the test with SW480 [4] were 0.946 ± 0.16 and 1.06 ± 0.09, respectively.
`O=c1cc(CO)occ1O` [Kojic acid (Biofocus)]: the cell viability was 0.943 ± 0.08 in the test with DLD1 [1], 1.02 ± 0.083 with HCT116 and 0.994 ± 0.093 in the test with SW480 [2]. Further, the “TCF/Wnt firefly luciferase reporter signal” value in the test with DLD1 [3] was found to be 1.21 ± 0.13; with SW480 [4], 1.12 ± 0.035.
As for `C=C(C)[C@@H]1CC[C@]2(CO)CC[C@]3(C)[C@H](CC[C@@H]4[C@@]5(C)CC[C@H](O)C(C)(C)[C@@H]5CC[C@]43C)[C@@H]12`, the cell viability in the test with DLD1 [1] was found to be 0.995 ± 0.064; with HCT116, 0.973 ± 0.053; in the test on SW480 [2], 0.978 ± 0.027. Further, the results for the “TCF/Wnt firefly luciferase reporter signal” value in the test with DLD1 [3] and with SW480 [4] were 1.135 ± 0.0071 and 1.045 ± 0.0071, respectively.
For `Cc1cn([C@H]2C[C@H](N=[N+]=[N-])[C@@H](CO)O2)c(=O)[nH]c1=O`, the cell viability is 0.976 ± 0.012 in the test with DLD1 [1], 0.958 ± 0.018 with HCT116 and 1 ± 0.022 in the test with SW480 [2]. The entries for the “TCF/Wnt firefly luciferase reporter signal” value in the test with DLD1 [3] and in the test with SW480 [4] were 0.874 ± 0.02 and 0.928 ± 0.011, respectively.
For the compound `COc1cc(OC)c2c(=O)c(O)c(-c3ccc(OC)c(OC)c3)oc2c1`, the cell viability with DLD1 [1] turned out to be 0.981 ± 0.055; in the test with HCT116 it was 1 ± 0.024; in the test with SW480 [2], 1.01 ± 0.021. The “TCF/Wnt firefly luciferase reporter signal” value came to 0.899 ± 0.1 in the test on DLD1 [3] and 0.887 ± 0.17 in the test with SW480 [4].
`CC1=C(C(=O)O)N2C(=O)[C@@H](NC(=O)[C@H](N)c3ccccc3)[C@H]2SC1`: the values for the cell viability in the test on DLD1 [1], in the test with HCT116 and in the test with SW480 [2] were 1 ± 0.065, 1.02 ± 0.082 and 0.983 ± 0.025, respectively. The “TCF/Wnt firefly luciferase reporter signal” value came out at 0.991 ± 0.056 with DLD1 [3] and 1.015 ± 0.0071 with SW480 [4].
As for `CC(=O)OC(C)C[N+](C)(C)C` (stereo not given), the cell viability in the test with DLD1 [1] came out at 0.968 ± 0.1; with HCT116 it was 1.03 ± 0.08; with SW480 [2], 0.997 ± 0.019. For the same compound, the results for the “TCF/Wnt firefly luciferase reporter signal” value in the test with DLD1 [3] and in the test on SW480 [4] were 1.01 ± 0.071 and 1.01 ± 0.021, respectively.
On to `Cc1ccc(-c2cc(C(F)(F)F)nn2-c2ccc(S(N)(=O)=O)cc2)cc1`, for which the cell viability turned out to be 0.972 ± 0.097 in the test on DLD1 [1], 1.02 ± 0.087 with HCT116 and 0.987 ± 0.047 in the test on SW480 [2]. Moreover, the “TCF/Wnt firefly luciferase reporter signal” value came to 0.919 ± 0.013 in the test with DLD1 [3] and 0.947 ± 0.04 with SW480 [4].

The record behind these values is the supplement of paper PMC6522484.
